This passage reports growth results from PubChem BioAssay (NCI).

Molecules are shown by their SMILES. About 83,000 compounds went through this panel and 20% of them were active in at least one assay; those are over-represented in the sample as a whole.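 Plates (96-well) were seeded with cells, treated with compound at one concentration, and incubated for 48 hours before percent growth was determined.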 Values without a mark were called inactive. Calls of active or inactive are those of the source.

This assay has as its system HT29 colon. Kind of assay: NCI-60 one-dose screen, 48 h (100 = growth as untreated, 0 = no growth, -100 = all killed). The following applies: 10 µM unless noted. How it is done: Growth inhibition of the HT29 human tumor cell line is measured as a screen for anti-cancer activity. Cells are grown in 96 well plates and exposed to the test compound for 48 hours. Compounds are tested at a single concentration, which is 10^-5 M for most compounds. The reported endpoint is percent growth (GI% or GIPRCNT), where numbers from 0 - 100% represent growth inhibition, and numbers from -100% - 0 represent cell death. For example, a value of 40 represents 60% growth inhibition. A value of 0 means no net growth occurred over the course of the experiment. A value of -40 indicates 40% of cells at the beginning of the experiment died by the end of the experiment. A value of -100 means all cells are dead at the end of the experiment.
NCI-60 Human Tumor Cell Lines Screen was performed using the standard one-dose NCI protocol, which is described in more detail at https://dtp.cancer.gov/discovery_development/nci-60/default.htm.
Compounds with GIPRCNT values below 10 were considered active. Activity score was based on GIPRCNT using the following formula: […]
Score is 0 for GIPRCNT values of 100 or above, 50 for GIPRCNT values of 0, and 100 for GIPRCNT values of -100.
`COc1ccc(-c2nc(/C=C3/C(=O)Nc4ccc(F)cc43)c3ccccn23)cc1`: the growth was 103%. On to `CCO/C=N/C1=C(C#N)C(c2ccc(Cl)cc2)c2c(c3ccccc3n(C)c2=O)O1` (stereo not given), for which the growth is 35%.

With `CCOC(=O)CC(=O)OC`, the growth was 96.5%.

`CC(O)CN1CCCCC1` (stereo not given): the growth was 92.3%. As to `O=C1/C(=C/c2ccc(Cl)cc2)CN(Cc2cn(CCNc3ccnc4cc(Cl)ccc34)nn2)C/C1=C\c1ccc(Cl)cc1`, the growth was -100% (active).

As for `Cn1ccc(Nc2nccc(Oc3ccc(C(=O)Nc4cccc(F)c4)c(Cl)c3)n2)c1`, the growth is 100%. As for `OB(O)c1cccc(-c2nc3ccc4[nH]ncc4c3c3c2CCCC3)c1F`, the figure is 45.2%; as for `O=C1c2c(c3c4ccccc4n(CCCCCCBr)c3c3[nH]c4ccccc4c23)C(=O)N1O`, -19.7% (active); as for `N#Cc1c(-c2ccccc2)cc(-c2ccccc2)n(CC(=O)NO)c1=O`, 33.5%. Then `Cc1ccc(-c2nc(C#N)c(S(=O)(=O)n3nc(-c4ccccc4)cc3N)o2)cc1`, with 56%; and `O=C(O)C1CCCCN1c1nc(Cl)nc(Cl)n1` (stereo not given), with 106%; and `c1ccc(-c2nnc(-c3ccccn3)s2)nc1`, with 104%. For `CC(C)(C)n1cc(-c2ccnc(NCCNS(=O)(=O)c3ccc(Cl)cc3)c2)c(-c2cccc(O)c2)n1`, the growth is 16.6%. Then `CCCCCCCCN(CCCCCCCC)CCCCCCNc1cc(OC)cc2cccnc12`, with 28.1%; and `O=[N+]([O-])c1cccc(-c2nc3sccn3c2-c2ccnc(NCCCNS(=O)(=O)c3ccc(Cl)cc3)n2)c1`, with 56.4%. As for `Cc1cc(N/N=C/c2nc(-c3ccccc3)oc2C)c2cc(Cl)ccc2n1`, the figure is -78.1% (active); as for `CCOC(=O)C1C(=O)C=C(c2ccc(OC)cc2)CC1c1sc(N(C)Cc2ccccc2)nc1Cl` (stereo not given), 88.1%.

`Cc1ccc(C(=O)C2=Cc3cc4ccccc4n3Cc3cnnn32)cc1`: the growth is 106%. For `Cc1nc2ncccc2nc1Nc1ccc(S(=O)(=O)Nc2cncs2)cc1`, the growth was 101%. As for `Cc1ccc(S(=O)(=O)NCCNc2cc(-c3cn(C(C)(C)C)nc3-c3cccc(O)c3)ccn2)cc1`, the figure is 17.2%. With `CCOc1cc2c(Cl)ncnc2c(OCC)c1OCC`, the growth is 78.4%. Take `CCN1C(=O)N(CC)C2C1NN=c1s/c(=C\c3cccnc3)c(=O)n12` (stereo not given): the growth was 8.17% (active).

For `Clc1cc(Cl)c2nc(-c3ccc(-c4ccc(/C=N/NC5=NCCN5)cc4)s3)cn2c1`, the growth was 35%. As for `COc1cc(C2NN=C3c4ccccc4CCC32)cc(OC)c1OC` (stereo not given), the figure is 105%; as for `COc1ccc(-c2ccc(C)n2-c2ccc(-c3nc4ccccc4s3)cc2)cc1`, 92%; as for `Cc1ccc(-c2cc3nc(C(Cl)Cl)nc(-c4cccnc4)n3n2)cc1`, -27% (active).

As for `COc1ccc2[nH]c(=O)c(/C=N/Nc3nc(-c4ccccc4)cs3)c(O)c2c1`, the growth was 70.2%. Regarding `CN1C(=O)N(C)C2C1NN=c1s/c(=C\c3cccnc3)c(=O)n12` (stereo not given), the growth is 49.1%. As for `COc1cc2c(=O)n(C3CCCCCC3)c3c4cc[nH]c4ncc3c2cc1OC`, the figure is 79.9%; as for `CCN(CC)CCOc1ccc(/C(=C(/C)c2ccccc2)c2ccc(OC(C)=O)cc2)cc1`, 67.2%; as for `COc1cc(/C(C#N)=C/c2ccc3c(c2OC)OCO3)cc2c1OCO2`, 0.067% (active).

Take `Cc1ccc(S(=O)(=O)NCCNc2nccc(-c3c(-c4ccc(O)cc4)nc4sccn34)n2)cc1`: the growth was 78.9%. Then `O=C(O)C1CCCN1` (stereo not given), with 97.3%. Then `CCCCCCCCCCCCNC(=O)[C@H]1CSC(c2cc3ccccc3s2)N1` (stereo not given in full), with -8.26% (active). Consider `N=c1ccc2nc3ccc(N)cc3sc-2c1`, for which the growth was 41.3%. `CCCCCc1cc[n+](CC(=O)c2ccc([N+](=O)[O-])cc2)cc1`: the growth is 21.5%. As for `O=c1[nH]c2ccc(Br)cc2c2c1C(c1ccc(Cl)cc1)c1c(ncn3nc(-c4ccco4)nc13)O2` (stereo not given), the figure is 73%; as for `COc1cc(NCCCCCN)c2ncccc2c1`, 118%; as for `C=COC(=O)CCCCCCCCC`, 100%. Consider `COc1ccc(C(=O)N2NC(=O)/C(=C/c3ccccc3F)N=C2c2ccccc2)cc1`, for which the growth was 113%.
